Data taken from PubChem BioAssay (Tox21).
Inconclusive results are not listed. Activity calls are given as the source filed them. Unless noted, the call rests on the fitted dose curve; in most records, active means well fitted curve in the direction sought with a large enough effect in the repeat runs; inconclusive means weak or mixed curves; inactive means no such curve, though single readings can be large; an effect the other way counts as inactive or inconclusive.

Legend:
[1] = qHTS assay to identify small molecule agonists of the estrogen related receptor (ERR) signaling pathway from Tox21 library (AID 1224849; calls by dose curve; further: nearly all actives have a fitted effect of over 15% in size)
Summary of the method: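 Six hours post-seeding at 37 C/5% CO2, ERR cells receive DMSO-solubilised compounds; after 18 h at 37 C, ONE-Glo reagent is applied and luminescence recorded.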

[2] = qHTS RealTime-Glo MT Cell Viability Assay in HepG2 cells - 24 hour (AID 1224867); further: nearly all actives have a fitted effect of over 50% in size
Summary of the method: (§1)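 HepG2 suspension premixed with RealTime-Glo reagents is plated at 600 cells per well and left 5 h at 37 C/5% CO2. Compounds in DMSO then go in, and bioluminescence reflecting viable cell number is recorded over 40 h.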

[3] = qHTS RealTime-Glo MT Cell Viability Assay in HEK293 cells - 32 hour (AID 1224868); further: top concentration of the series differs between compounds; nearly all actives have a fitted effect of over 50% in size
Summary of the method: (§2)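 Reads taken at 0, 8, 16, 24, 32 and 40 h from the same wells. HEK293 cells (600/well) carried RealTime-Glo reagents from seeding, with compound added after a 5 h settle at 37 C.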

[4] = A CellTox Green Cytotoxicity Assay to monitor cytotoxicity in HEK293 cells - 0 hour (AID 1224869); further: nearly all actives have a fitted effect of over 50% in size
Summary of the method: (§3)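 Seeding of HEK293 cells together with cytotoxicity dye preceded a 5 h incubation at 37 C/5% CO2. Test compounds in DMSO were then added and fluorescence monitored across 40 h.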

[5] = qHTS RealTime-Glo MT Cell Viability Assay in HepG2 cells - 40 hour (AID 1224870); further: nearly all actives have a fitted effect of over 50% in size
Summary of the method: (§4)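 Real-time viability: cells seeded at 600 per well together with NanoLuc and cell-permeant prosubstrate, compounds added after 5 h incubation. Luminescence tracked at 0, 8, 16, 24, 32 and 40 h of exposure.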

[6] = A CellTox Green Cytotoxicity Assay to monitor cytotoxicity in HEK293 cells - 40 hour (AID 1224871); further: nearly all actives have a fitted effect of over 45% in size
Summary of the method: as §3

[7] = qHTS RealTime-Glo MT Cell Viability Assay in HEK293 cells - 16 hour (AID 1224872)
Summary of the method: as §2

[8] = qHTS RealTime-Glo MT Cell Viability Assay in HepG2 cells - 8 hour (AID 1224873); further: nearly all actives have a fitted effect of over 55% in size
Summary of the method: as §4

[9] = qHTS RealTime-Glo MT Cell Viability Assay in HEK293 cells - 40 hour (AID 1224874); conditions: RealTime-Glo luminescence; max response: hits give low values; further: nearly all actives have a fitted effect of over 50% in size
Summary of the method: (§5)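 Tox21 screen in HEK293 using RealTime-Glo MT chemistry, with cells and reagent co-dispensed. Luminescence proportional to viable cell number was captured at intervals during 40 h compound exposure at 37 C.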

[10] = A CellTox Green Cytotoxicity Assay to monitor cytotoxicity in HEK293 cells - 24 hour (AID 1224875); further: series mostly up to about 77 µM; nearly all actives have a fitted effect of over 45% in size
Summary of the method: as §3

[11] = A CellTox Green Cytotoxicity Assay to monitor cytotoxicity in HepG2 cells - 16 hour (AID 1224876); further: nearly all actives have a fitted effect of over 45% in size
Summary of the method: (§6)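 Nonlytic assay: viable cells exclude the dye, so fluorescence scales with cell death. HepG2 at 600 cells/well, compounds added after 5 h, signal read across 40 h.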

[12] = qHTS RealTime-Glo MT Cell Viability Assay in HepG2 cells - 32 hour (AID 1224877); further: nearly all actives have a fitted effect of over 55% in size
Summary of the method: as §1

[13] = A CellTox Green Cytotoxicity Assay to monitor cytotoxicity in HepG2 cells - 24 hour (AID 1224878); further: nearly all actives have a fitted effect of over 45% in size
Summary of the method: as §6

[14] = A CellTox Green Cytotoxicity Assay to monitor cytotoxicity in HepG2 cells - 40 hour (AID 1224879); further: nearly all actives have a fitted effect of over 40% in size; further: potency means the concentration at half of the fitted maximal effect
Summary of the method: as §6

[15] = qHTS RealTime-Glo MT Cell Viability Assay in HEK293 cells - 0 hour (AID 1224880)
Summary of the method: as §5

[16] = A CellTox Green Cytotoxicity Assay to monitor cytotoxicity in HEK293 cells - 32 hour (AID 1224881); further: nearly all actives have a fitted effect of over 40% in size
Summary of the method: as §3

[17] = A CellTox Green Cytotoxicity Assay to monitor cytotoxicity in HepG2 cells - 0 hour (AID 1224882); further: nearly all actives have a fitted effect of over 35% in size
Summary of the method: as §6

[18] = A CellTox Green Cytotoxicity Assay to monitor cytotoxicity in HepG2 cells - 32 hour (AID 1224883); further: nearly all actives have a fitted effect of over 50% in size
Summary of the method: as §6

[19] = A CellTox Green Cytotoxicity Assay to monitor cytotoxicity in HEK293 cells - 8 hour (AID 1224884); further: nearly all actives have a fitted effect of over 35% in size
Summary of the method: as §3

[20] = qHTS RealTime-Glo MT Cell Viability Assay in HepG2 cells - 16 hour (AID 1224885); further: nearly all actives have a fitted effect of over 50% in size
Summary of the method: as §1
On the % scale 0 is the no-effect control and ±100 the full control effect.

O=[Si]=O
inactive: outcome [1] | outcome [2] | Potency [3] | Potency [4] | outcome [5] | Potency [6] | Potency [7] | outcome [8] | max response [9] 0.247% | Potency [10] | Potency [11] | outcome [12] | Potency [13] | Potency [14] | outcome [15] | Potency [16] | Potency [17] | Potency [18] | Potency [19] | outcome [20]

CCCCCCCCCCCCCCCCI
inactive: activity change, positive = activation [1] 2.23% [at 19 µM] | activity change, negative = cytotoxicity [2] -1.23% [at 15.8 µM] | activity change, negative = cytotoxic [3] -10.5% [at 15.8 µM] | cytotoxicity [4] 0.206% [at 15.8 µM] | activity change, negative = cytotoxic [5] 17.3% [at 15.8 µM] | cytotoxicity increase [6] -8.08% [at 15.8 µM] | activity change, negative = cytotoxicity [7] -6.59% [at 15.8 µM] | max response [9] -10.6% | activity change [10] -5.96% [at 15.8 µM, hits give high values] | cytotoxicity increase [11] -9.76% [at 15.8 µM] | activity change, negative = cytotoxic [12] 7.46% [at 15.8 µM] | cytotoxicity [13] -11% [at 15.8 µM] | cytotoxicity increase [14] -12.9% [at 15.8 µM] | activity change, negative = cytotoxicity [15] -2.88% [at 15.8 µM] | cytotoxicity increase [16] -8.24% [at 15.8 µM] | cytotoxicity [17] -4.1% [at 15.8 µM] | cytotoxicity increase [18] -12.6% [at 15.8 µM] | cytotoxicity increase [19] -6.52% [at 15.8 µM] | activity change, negative = cytotoxic [20] -8.4% [at 15.8 µM]

F[Si-2](F)(F)(F)(F)F
inactive: outcome [1] | outcome [2] | Potency [3] | Potency [4] | outcome [5] | Potency [6] | Potency [7] | max response [9] -1.11% | Potency [10] | Potency [11] | outcome [12] | Potency [13] | Potency [14] | outcome [15] | Potency [16] | Potency [17] | Potency [18] | Potency [19] | outcome [20]

CC(=O)/C=C/c1ccco1
inactive: outcome [1] | outcome [2] | Potency [3] | Potency [4] | outcome [5] | Potency [6] | Potency [7] | outcome [8] | max response [9] 7.79% | Potency [10] | Potency [11] | outcome [12] | Potency [14] | outcome [15] | Potency [16] | Potency [17] | Potency [18] | Potency [19] | outcome [20]

CC(C)(c1ccc(Oc2ccc3c(c2)C(=O)OC3=O)cc1)c1ccc(Oc2ccc3c(c2)C(=O)OC3=O)cc1
inactive: outcome [1] | outcome [2] | Potency [3] | Potency [4] | outcome [5] | Potency [6] | Potency [7] | max response [9] 19.4% | Potency [10] | Potency [11] | outcome [12] | Potency [13] | outcome [15] | Potency [16] | Potency [17] | Potency [18] | Potency [19] | outcome [20]

Cc1ccccc1C(=O)N1CC/C(=N\OS(=O)(=O)O)c2ccc(Cl)cc21
inactive: outcome [1] | outcome [2] | Potency [3] | Potency [4] | outcome [5] | Potency [6] | Potency [7] | outcome [8] | max response [9] -2.43% | Potency [10] | outcome [12] | outcome [15] | Potency [16] | Potency [19] | outcome [20]
active: Potency [14] 23.9 µM

Nc1ccc(/C=C/c2ccc(N)cc2S(=O)(=O)O)c(S(=O)(=O)O)c1
inactive: activity change, positive = activation [1] 2.43% [at 0.349 µM] | activity change, negative = cytotoxicity [2] 2.78% [at 0.29 µM] | activity change, negative = cytotoxic [3] 0.295% [at 0.29 µM] | cytotoxicity [4] 5.28% [at 0.29 µM] | activity change, negative = cytotoxic [5] 0.506% [at 0.29 µM] | cytotoxicity increase [6] -0.161% [at 0.29 µM] | activity change, negative = cytotoxicity [7] 2.56% [at 0.29 µM] | viability change, negative = cytotoxic [8] 5.84% [at 0.29 µM] | max response [9] 2.9% | activity change [10] 0.201% [at 0.29 µM, hits give high values] | cytotoxicity increase [11] -10.5% [at 0.29 µM] | activity change, negative = cytotoxic [12] -0.0646% [at 0.29 µM] | cytotoxicity increase [14] -16.8% [at 0.29 µM] | activity change, negative = cytotoxicity [15] 3.48% [at 0.29 µM] | cytotoxicity increase [16] -0.592% [at 0.29 µM] | cytotoxicity [17] 1.07% [at 0.29 µM] | cytotoxicity increase [18] -15.7% [at 0.29 µM] | cytotoxicity increase [19] 0.921% [at 0.29 µM]

C=CCOCC(CO)(COCC=C)COCC=C
inactive: outcome [1] | outcome [2] | Potency [3] | Potency [4] | outcome [5] | Potency [6] | Potency [7] | outcome [8] | max response [9] 0.319% | Potency [10] | outcome [12] | Potency [14] | outcome [15] | Potency [16] | Potency [17] | Potency [18] | Potency [19] | outcome [20]

CCCCCCCCOC(C)=O
inactive: outcome [1] | outcome [2] | Potency [3] | Potency [4] | outcome [5] | Potency [6] | Potency [7] | outcome [8] | max response [9] 7.81% | Potency [10] | Potency [11] | outcome [12] | Potency [13] | outcome [15] | Potency [16] | Potency [17] | Potency [18] | Potency [19] | outcome [20]

O=c1[nH]c(=O)c2ccccc2o1
inactive: outcome [1] | outcome [2] | Potency [3] | Potency [4] | outcome [5] | Potency [6] | Potency [7] | outcome [8] | max response [9] 1.98% | Potency [10] | outcome [12] | Potency [13] | Potency [14] | outcome [15] | Potency [16] | Potency [17] | Potency [18] | Potency [19] | outcome [20]

Cc1ccccc1C
inactive: outcome [1] | outcome [2] | Potency [3] | outcome [5] | Potency [7] | max response [9] 13.2% | Potency [10] | Potency [11] | outcome [12] | Potency [13] | Potency [14] | outcome [15] | Potency [16] | Potency [17] | Potency [18] | Potency [19] | outcome [20]

CCCCOC(=O)C(C)OC(=O)CCC (stereo unspecified)
inactive: outcome [1] | outcome [2] | Potency [3] | Potency [4] | outcome [5] | Potency [7] | outcome [8] | max response [9] 13% | Potency [10] | Potency [11] | outcome [12] | Potency [13] | Potency [14] | outcome [15] | Potency [16] | Potency [18] | Potency [19] | outcome [20]

CCCCCN(CCCOC)C(=O)C(CCC(=O)O)NC(=O)c1ccc(Cl)c(Cl)c1 (stereo unspecified)
inactive: outcome [1] | outcome [2] | Potency [3] | outcome [5] | Potency [7] | outcome [8] | max response [9] -0.0123% | Potency [10] | outcome [12] | outcome [15] | Potency [16] | Potency [19]

CCNC(=O)NCCCOc1cccc(CN2CCCCC2)c1
active: Potency [14] 26.8 µM
inactive: outcome [1] | outcome [2] | Potency [3] | Potency [4] | outcome [5] | Potency [7] | max response [9] -3.36% | Potency [10] | outcome [12] | outcome [15] | Potency [16] | Potency [17] | Potency [19]
